Results filed as inconclusive are left out. Activity calls are given as the source filed them. Calls follow the shape of the dose curve; as a rule, active = well fitted inhibition curve with a large enough effect in the signal ratio in the repeat runs (not every such curve was filed as active); inconclusive = weak or mixed curves, or effect the other way; inactive = no such curve, though single readings can be large or run the other way; the % refers to the signal ratio.
These compounds were tested against Bile acid receptor (Homo sapiens) (UniProt Q96RI1) (assay: qHTS assay to identify small molecule antagonists of the farnesoid-X-receptor (FXR) signaling pathway (AID 743217)). Details: HEK293T FXR-UAS-bla, beta-lactamase ratio, CDCA-stimulated, 16 h; series mostly up to 62.6 µM.
Source text: U.S. Tox21 Program National Center for Advancing Translational Sciences [NCATS] NIH Chemical Genomics Center [NCGC] U.S. Environmental Protection Agency [EPA] National Institutes of Environmental Health Sciences [NIEHS] National Toxicology Program [NTP] U.S. Food and Drug Administration [FDA] Tox21 Assay Overview: The farnesoid-X-receptor (FXR), a nuclear hormone receptor, is highly expressed in liver, intestine, kidney and adrenal cortex. Natural ligands of FXR are the bile acids (Cholic acid, Chenodeoxy cholic acid etc). FXR is an important regulator of diverse metabolic pathways, including the bile acid homeostasis, lipid and glucose metabolisms. FXR regulates the expression of target genes by binding either as a monomer or as a heterodimer with the retinoid X receptor (RXR). Numerous studies have reported that FXR exerts protective function during cholestasis, diabetes, liver regeneration, and cancer. To identify compounds that inhibit FXR signaling, GeneBLAzer FXR-UAS-bla HEK 293T cell line (Invitrogen, Carlsbad, CA) containing a beta-lactamase reporter gene under the control of a UAS response element was used to screen the Tox21 10K compound library.
Tox21 Assay Protocol Summary: FXR-bla cells were dispensed at 5000 cells/5uL/well in 1536-well black wall/clear bottom plates using a Multidrop Combi (Thermo Fisher Scientific, Waltham, MA) dispenser. After the assay plates were incubated at 37C and 5% CO2 for 5 h, 23 nL of compounds dissolved in DMSO, positive controls or DMSO only was transferred to the assay plate by a Pintool station (Kalypsys, San Diego, CA), followed by addition of 1 uL Chenodeoxycholic acid (50 uM, final concentration in the wells). The assay plates were incubated at 37C for 16 h. After 1 uL of LiveBLAzerTM B/G FRET substrate was added using a Bioraptr Flying Reagent Dispenser (FRD) workstation (Beckman Coulter, Indianapolis, IN), the plates were incubated at room temperature for 2 h, and fluorescence intensity was measured by an Envision plate reader (PerkinElmer, Shelton, CT).

Chain of Bile acid receptor (Homo sapiens) (Q96RI1 whole entry, looked up): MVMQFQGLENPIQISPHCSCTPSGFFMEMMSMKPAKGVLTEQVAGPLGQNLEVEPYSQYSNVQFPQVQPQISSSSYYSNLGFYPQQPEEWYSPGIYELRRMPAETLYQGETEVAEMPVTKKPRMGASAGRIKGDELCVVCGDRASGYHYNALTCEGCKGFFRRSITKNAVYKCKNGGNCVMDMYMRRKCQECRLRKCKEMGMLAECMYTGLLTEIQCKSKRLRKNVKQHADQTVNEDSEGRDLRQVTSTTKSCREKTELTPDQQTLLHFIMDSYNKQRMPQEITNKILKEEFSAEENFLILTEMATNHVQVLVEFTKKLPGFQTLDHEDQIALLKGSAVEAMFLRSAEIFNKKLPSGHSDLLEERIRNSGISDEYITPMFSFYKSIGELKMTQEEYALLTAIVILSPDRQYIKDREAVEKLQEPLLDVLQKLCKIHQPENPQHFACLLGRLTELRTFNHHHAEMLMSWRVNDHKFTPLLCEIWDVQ

Question: Which outcome does the source give for `CC(C)CCCO` here?
Answer: Its outcome is “inactive”.

Question: Which outcome does the source give for `CO[C@@]1(NC(=O)CSC[C@@H](N)C(=O)O)C(=O)N2C(C(=O)O)=C(CSc3nnnn3C)CS[C@@H]21` here?
Answer: The outcome was “inactive”.

Question: How did the outcome turn out when `COC(=O)Nc1ccc(Cl)c(Cl)c1` was run?
Answer: Its outcome is “inactive”.

Question: `CCOCC(C)O` (stereo not given) was tested. Which outcome did it give?
Answer: Its outcome is “inactive”.

Question: `CN(C)CCCN(C)CCCN(C)C` was tested. Which outcome did it give?
Answer: Its outcome is “inactive”.

Question: For `C[N+]1(C)CCCC(OC(=O)C(O)(c2ccccc2)c2ccccc2)C1` (stereo not given), which outcome is on record?
Answer: Its outcome is “inactive”.

Question: `CC(N)C12CC3CC(CC(C3)C1)C2` (stereo not given) was tested. Which outcome did it give?
Answer: Its outcome is “inactive”.

Question: With `C[C@@H]1C[C@H]2[C@@H]3C[C@H](F)C4=CC(=O)C(Cl)=C[C@]4(C)[C@@]3(F)[C@@H](O)C[C@]2(C)[C@@]1(O)C(=O)CO` as the compound, how does the outcome read?
Answer: Its outcome is “inactive”.

Question: How did the outcome turn out when `CC(=O)N1C[C@H](O)C[C@H]1C(=O)O` was run?
Answer: The outcome was “inactive”.

Question: For `NC(=O)NC1N=C([O][Al])NC1=O` (stereo not given), which outcome is on record?
Answer: The outcome was “inactive”.

Question: For `C=C(C)C(=O)OCC1CCCO1` (stereo not given), which outcome is on record?
Answer: The outcome was “inactive”.

Question: With `Clc1cc(Cl)c(Cl)nc1Cl` as the compound, how does the outcome read?
Answer: The outcome was “inactive”.

Question: With `O=C(O)c1cn(C2CC2)c2cc(N3CCNCC3)c(F)cc2c1=O` as the compound, how does the outcome read?
Answer: Its outcome is “inactive”.

Question: With `NS(=O)(=O)Cc1noc2ccccc12` as the compound, how does the outcome read?
Answer: The outcome was “inactive”.

Question: How did the outcome turn out when `C=CC(=O)OCCCl` was run?
Answer: The outcome was “inactive”.

Question: For `CCCCc1ccc2c(n1)[C@@H](c1ccc(OC)cc1C[C@H](C)C(=O)O)[C@H](C(=O)O)[C@H]2c1ccc2c(c1)OCO2`, which outcome is on record?
Answer: The outcome was “inactive”.

Question: Which outcome does the source give for `CC(C)C[C@@H](N)C(=O)O` here?
Answer: Its outcome is “inactive”.

Question: Which outcome does the source give for `CO/N=C(\C(=O)N[C@@H]1C(=O)N2C(C(=O)O)=C(CSc3nc(=O)c(O)nn3C)CS[C@H]12)c1csc(N)n1` here?
Answer: Its outcome is “inactive”.

Question: How did the outcome turn out when `NC(=O)N[C@@H](CCC(=O)O)C(=O)O` was run?
Answer: Its outcome is “inactive”.

Question: For `CN(C)C(=O)Oc1cccc([N+](C)(C)C)c1`, which outcome is on record?
Answer: Its outcome is “inactive”.

Question: With `CC(=O)c1ccc2ccccc2c1` as the compound, how does the outcome read?
Answer: The outcome was “inactive”.

Question: Which outcome does the source give for `CC12CCC(C(=O)C1=O)C2(C)C` (stereo not given) here?
Answer: Its outcome is “inactive”.

Question: How did the outcome turn out when `CC(C)(C#N)Nc1nc(Cl)nc(NC2CC2)n1` was run?
Answer: Its outcome is “inactive”.

Question: How did the outcome turn out when `C=C(C)C(=O)OCC(O)CO` (stereo not given) was run?
Answer: Its outcome is “inactive”.

Question: How did the outcome turn out when `COc1cc(-c2ccc(=O)[nH]n2)ccc1OC(F)F` was run?
Answer: Its outcome is “inactive”.

Question: How did the outcome turn out when `O=C(c1ccccc1O)c1ccccc1O` was run?
Answer: Its outcome is “inactive”.

Question: With `COc1cc(C(=O)OC(COCCC(C)C)CN2CCOCC2)cc(OC)c1OC` (stereo not given) as the compound, how does the outcome read?
Answer: Its outcome is “inactive”.

Question: `CN(C)CCCCCCN(C)C` was tested. Which outcome did it give?
Answer: The outcome was “inactive”.

Question: How did the outcome turn out when `Cc1ccc(C(=O)c2ccccc2)cc1` was run?
Answer: The outcome was “inactive”.

Question: Which outcome does the source give for `Cc1ccc(-c2ccccc2C#N)cc1` here?
Answer: The outcome was “inactive”.

Question: `CCN[C@H]1C[C@H](C)S(=O)(=O)c2sc(S(N)(=O)=O)cc21` was tested. Which outcome did it give?
Answer: The outcome was “inactive”.

Question: `N[C@H](C(=O)O)[C@@H](O)c1ccc(O)c(O)c1` was tested. Which outcome did it give?
Answer: Its outcome is “inactive”.

Question: Which outcome does the source give for `O=Cc1cccc(Br)c1` here?
Answer: Its outcome is “inactive”.

Question: For `CC(CO)(CO)[N+](=O)[O-]`, which outcome is on record?
Answer: The outcome was “inactive”.

Question: Which outcome does the source give for `CCOC(=O)C1=NOC(c2ccccc2)(c2ccccc2)C1` here?
Answer: Its outcome is “inactive”.

Question: Which outcome does the source give for `c1ccc(Cc2ccccc2)cc1` here?
Answer: Its outcome is “inactive”.

Question: How did the outcome turn out when `CNCCO` was run?
Answer: Its outcome is “inactive”.

Question: With `CCO[Si](OCC)(OCC)c1ccccc1` as the compound, how does the outcome read?
Answer: Its outcome is “inactive”.

Question: `C=COC(=O)C(C)(CC)CCC(C)C` (stereo not given) was tested. Which outcome did it give?
Answer: The outcome was “inactive”.

Question: With `Nc1ccncc1N` as the compound, how does the outcome read?
Answer: Its outcome is “inactive”.
